FadD28 FP inh: inhibitors of Mycobacterium tuberculosis FadD28 bisubstrate binding; FadD28 bisubstrate probe binding, fluorescence polarization; inhibition, % at 12.5 µM; 360,000 tested, 0.22% active; AID 588549; in the data active = inhibition above about 8.5%, passing the limit was not always enough; inconclusive = no clear call, values can overlap the other calls
GDH-TPI counter: inhibits GDH-TPI coupling enzymes, artifact for Mtb FBA screen; inhibition, % at 4.8 µM; 360,000 tested, 1.2% active; AID 588335; GDH-TPI coupled enzyme counterscreen, NADH absorbance; in the data active = inhibition above about 30%
Mtb BioA inh: inhibitors of Mycobacterium tuberculosis BioA enzyme. inhibition, % at 9.99 µM. 360,000 tested, 0.096% active. purified M. tuberculosis BioA enzyme, plate reader. AID 602481; in the data active = inhibition above about 40%; inconclusive = no clear call, values can overlap the other calls
FBA Mtb inh: inhibitors of M. tuberculosis fructose-bisphosphate aldolase | P9WQA3 | purified M. tuberculosis FBA, fluorescence read-out | inhibition, % at 1 µM | 360,000 tested, 2.3% active | AID 588726; in the data active = inhibition above about 27%
Rv3671c inh: inhibitors of M. tuberculosis serine protease Rv3671c. P9WHR9. inhibition, % at 5.96 µM. 320,000 tested, 0.048% active. AID 2606; in the data active = inhibition above about 38%;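 also: extracellular domain of Rv3671c used as enzyme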
Target sequence (P9WHR9 whole entry, looked up, the tested form may be a part): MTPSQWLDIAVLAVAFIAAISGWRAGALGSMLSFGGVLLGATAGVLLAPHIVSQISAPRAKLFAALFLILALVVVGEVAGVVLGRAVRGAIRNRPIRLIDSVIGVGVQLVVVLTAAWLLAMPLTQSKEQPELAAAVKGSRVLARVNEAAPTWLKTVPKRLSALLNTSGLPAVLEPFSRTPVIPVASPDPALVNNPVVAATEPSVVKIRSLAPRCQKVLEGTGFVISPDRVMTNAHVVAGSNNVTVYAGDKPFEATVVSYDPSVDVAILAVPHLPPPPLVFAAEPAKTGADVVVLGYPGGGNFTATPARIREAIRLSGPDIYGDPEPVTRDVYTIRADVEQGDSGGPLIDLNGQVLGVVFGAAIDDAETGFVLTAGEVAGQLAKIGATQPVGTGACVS
Hits are given with their value. Rows were chosen to be rich in hits. Some 3% of all compounds tested hit in one or more screens of this group.

Results for COc1ccc(C2/C(=C(/O)c3ccccc3)C(=O)C(=O)N2c2ccccn2)c(OC)c1 (stereo unspecified) ?
FadD28 FP inh: inactive; GDH-TPI counter: 31; Mtb BioA inh: inactive; FBA Mtb inh: inactive; Rv3671c inh: inactive

Results for O=C(Nc1ccc(F)cc1)N1C[C@@H]2[C@H](c3ccccc31)[C@H](CO)N2C(=O)c1ccc(F)cc1 ?
Mtb BioA inh: inactive

How did CCC(C)(C(=O)Nc1ccc2c(c1)OCCO2)N(C(C)=O)c1ccc(C(N)=O)cc1 (stereo unspecified) do in these assays?
FadD28 FP inh: inactive; GDH-TPI counter: 32; FBA Mtb inh: inactive; Rv3671c inh: inactive

What do the screens show for `CO[C@H]1CN(C)C(=O)c2ccc(NS(=O)(=O)c3ccc(Cl)cc3)cc2OC[C@H](C)N(C(=O)NC(C)C)C[C@H]1C`?
Mtb BioA inh: inactive

Results for CC(=O)c1ccc(N2CCN(C(=S)Nc3ccc(Oc4ccccc4)cc3)CC2)cc1 ?
FadD28 FP inh: inactive; GDH-TPI counter: inactive; FBA Mtb inh: inactive; Rv3671c inh: inactive

How did CCOC(=O)C1=CN(C)C=C(C(=O)OCC)C1c1ccsc1 do in these assays?
FadD28 FP inh: inactive; GDH-TPI counter: inactive; Mtb BioA inh: inactive; FBA Mtb inh: active; Rv3671c inh: inactive

How did O=C(Nc1ccc2ccccc2c1)c1ccc(NS(=O)(=O)c2ccc(Br)s2)cc1 do in these assays?
FadD28 FP inh: inactive; GDH-TPI counter: inactive; FBA Mtb inh: inactive; Rv3671c inh: inactive

What do the screens show for `O=C(Nc1nc2cc3c(cc2s1)OCCO3)c1ccco1`?
FadD28 FP inh: inactive; GDH-TPI counter: 35; Mtb BioA inh: inactive; FBA Mtb inh: inactive; Rv3671c inh: inactive

What do the screens show for `C[C@H](CO)N1C[C@H](C)[C@@H](CN(C)S(=O)(=O)c2cccs2)Oc2ccc(NC(=O)CCCN(C)C)cc2C1=O`?
Mtb BioA inh: inactive

How did O=C(Nc1nc2ccccc2n1CCOc1ccccc1)c1ccco1 do in these assays?
FadD28 FP inh: inactive; GDH-TPI counter: 34; Mtb BioA inh: inactive; FBA Mtb inh: inactive; Rv3671c inh: inactive

What do the screens show for `COc1cc2c(cc1OC)-c1cc(NC3CCCCCCC3)nc(=O)n1CC2`?
FadD28 FP inh: inactive; GDH-TPI counter: inactive; Mtb BioA inh: inactive; FBA Mtb inh: inactive; Rv3671c inh: inactive

What do the screens show for `O=C(O)c1nc(Cl)c(Cl)c(N/N=C/c2ccccc2C(F)(F)F)c1Cl`?
FadD28 FP inh: inactive; GDH-TPI counter: 31; Mtb BioA inh: inactive; FBA Mtb inh: inactive; Rv3671c inh: inactive

Results for COc1ccc(S(=O)(=O)Nc2ccc3c(c2)CC(=O)N([C@H](C)CO)C[C@H](C)[C@@H](CN(C)S(=O)(=O)c2c(C)noc2C)O3)cc1 ?
Mtb BioA inh: inactive

How did CN(C)c1ccc(C#Cc2ccc3cc(CCO)oc(=O)c3c2)cc1 do in these assays?
FadD28 FP inh: inactive; GDH-TPI counter: inactive; Mtb BioA inh: inactive; FBA Mtb inh: inactive; Rv3671c inh: inactive

Results for O=C(Nc1nc2ccccc2n1CCN1CCOCC1)c1cn(-c2ccccc2)nc1-c1ccccc1 ?
FadD28 FP inh: inactive; GDH-TPI counter: 42; Mtb BioA inh: inactive; FBA Mtb inh: inactive; Rv3671c inh: inactive

Results for CN(C)CCCNC(=O)/C(=C\c1ccc(-c2cccc([N+](=O)[O-])c2)o1)NC(=O)c1ccccc1 ?
FadD28 FP inh: inactive; GDH-TPI counter: 35; FBA Mtb inh: inactive; Rv3671c inh: inactive

How did COC(=O)C[C@@H]1CC[C@@H](NS(=O)(=O)c2ccc(OC)cc2)[C@H](CO)O1 do in these assays?
Mtb BioA inh: inactive

Results for CCCCNC(=O)Nc1nnc(-c2ccccc2)o1 ?
FadD28 FP inh: inactive; GDH-TPI counter: inactive; FBA Mtb inh: inactive; Rv3671c inh: inactive

How did COCCNC(=O)c1cc2c(c(-c3cccc(C4=CCCC4)c3)n1)[C@@H](CCO)N([S@](=O)C(C)(C)C)C2 do in these assays?
Mtb BioA inh: inactive

How did COc1cccc(NC(=O)Nc2nc(SC(C)(C)C)ns2)c1 do in these assays?
FadD28 FP inh: 21; GDH-TPI counter: inactive; Mtb BioA inh: inactive; FBA Mtb inh: inactive; Rv3671c inh: inactive

How did CN(C)c1ccc(/C=[N+](\[O-])C2SC(=S)N(C)C2(C)C)cc1 (stereo unspecified) do in these assays?
FadD28 FP inh: inactive; GDH-TPI counter: 34.3; Mtb BioA inh: inactive; FBA Mtb inh: inactive; Rv3671c inh: inactive

What do the screens show for `Cc1cccn2c(=O)c3cc(C(=O)NCc4cccnc4)c(=N)n(CC4CCCO4)c3nc12` (stereo unspecified)?
FadD28 FP inh: inactive; GDH-TPI counter: inactive; Mtb BioA inh: inactive; FBA Mtb inh: active; Rv3671c inh: inactive

What do the screens show for `Cn1c(=NC(=O)c2ccco2)sc2ccccc21`?
FadD28 FP inh: inactive; GDH-TPI counter: 34; FBA Mtb inh: inactive; Rv3671c inh: inactive

Results for COc1ccc(NC(=O)Nc2ccc3c(c2)C(=O)N([C@H](C)CO)C[C@H](C)[C@H](CN(C)C(=O)C2CCCCC2)OCCCC[C@@H](C)O3)cc1 ?
Mtb BioA inh: inactive

How did COc1ccc2oc3cc(NCCN(C)C)ccc3c(=O)c2c1 do in these assays?
FadD28 FP inh: inactive; Mtb BioA inh: inactive; FBA Mtb inh: active

What do the screens show for `COc1ccc(-c2cc(C)no2)cc1S(=O)(=O)Nc1ccccc1`?
FadD28 FP inh: inactive; GDH-TPI counter: inactive; Mtb BioA inh: inactive; FBA Mtb inh: 139; Rv3671c inh: inactive

What do the screens show for `COC(=O)c1ccc(CC(=O)c2ccc(O)cc2O)o1`?
FadD28 FP inh: inactive; GDH-TPI counter: 33; Mtb BioA inh: inactive; FBA Mtb inh: inactive; Rv3671c inh: inactive

How did N#Cc1ccc(-c2ccc([C@@H]3[C@H](CO)N4CCCCN(S(=O)(=O)c5ccccc5)C[C@@H]34)cc2)cc1 do in these assays?
Mtb BioA inh: inactive

What do the screens show for `COc1ccc(-c2cn3cc(C)ccc3n2)cc1OC`?
FadD28 FP inh: inactive; GDH-TPI counter: inactive; Mtb BioA inh: inactive; FBA Mtb inh: 160.8; Rv3671c inh: inactive

What do the screens show for `COc1ccc(S(=O)(=O)N2C[C@H](O)COC[C@@H]3O[C@@H](CC(=O)N[C@@H]4CCN(Cc5ccccc5)C4)CC[C@H]32)cc1`?
Mtb BioA inh: inactive

What do the screens show for `CC(C)NC(=O)N(C)C[C@@H]1Oc2ncc(-c3cccc(F)c3)cc2C(=O)N([C@H](C)CO)C[C@@H]1C`?
Mtb BioA inh: inactive

Results for COc1ccc(/C=C(/NC(=O)/C=C/c2ccccc2)C(=O)NCCCCCC(=O)O)cc1 ?
FadD28 FP inh: inactive; GDH-TPI counter: 32; Mtb BioA inh: inactive; FBA Mtb inh: inactive; Rv3671c inh: inactive

Results for CCC(=O)N1C[C@@H](C)[C@@H](OC)CN(C)C(=O)c2ccc(NC(=O)c3ccccc3)cc2OC[C@@H]1C ?
Mtb BioA inh: inactive

How did CCOC(=O)c1cc(C)[nH]c(=O)c1C#N do in these assays?
FadD28 FP inh: inactive; GDH-TPI counter: inactive; Mtb BioA inh: inactive; FBA Mtb inh: 161; Rv3671c inh: inactive

How did O=C(c1ccc(Cl)c(Cl)c1)N1CCC(=O)N(C(COCc2cccc(C(F)(F)F)c2)Cc2ccccc2)CC1 (stereo unspecified) do in these assays?
FadD28 FP inh: inactive; GDH-TPI counter: inactive; Mtb BioA inh: inactive; FBA Mtb inh: 73; Rv3671c inh: inactive
